Screening data: PubChem, National Center for Advancing Translational Sciences (NCATS)
The sample as a whole holds a higher share of hits than the screen did.
SKOV3 invasion – Primary qHTS assay for Inhibitors of ovarian cancer metastasis using an organotypic tumor microenvironment (TME) model. SKOV3ip1-GFP adhesion/invasion on 3D omental model, fluorescence. Potency, µM (series often up to 45.8 µM), without a hit: top-dose activity change, negative = inhibition, most hits filed as inhibitors. 46,000 compounds, 0.1% hits;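 further: plate controls were DMSO wells for no effect and tomatine positive control wells for full effect; nearly all actives have a fitted effect of over 65% in size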
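qHTS, 4-pt dose (0.36-46 umol/L); SKOV3ip1-GFP, 1,200 cells/well, no FBS; primary omental fibroblast/mesothelial co-culture 48 h pre-grown; 2 h RT + 16 h 37 C; PBS wash, 4% PFA; GFP count 488/509 nm.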
p53null 39C tox – qHTS Screen for Compounds that Selectively Target Cancer Cells with p53 Mutations: Cytotoxicity of p53 Null Cells at the Nonpermissive Temperature; H1299 p53-null (neo) cells, 39C, ATPlite viability, 24 h; Potency, µM (top dose mostly 46.1 µM), without a hit: at the top dose activity, negative = cell killing, hits mostly cytotoxic; 55,000 compounds, 0.97% hits; AID 904, 2007;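 further: 0% = DMSO only and -100% = full killing by 100 µM tamoxifen; nearly all actives have a fitted effect of over 50% in size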
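Cells seeded at 600/well, 37C overnight. Compound added (up to 46 uM), plates shifted to 39C for 24 hr. ATPlite added, luminescence read after 20 min at room temperature.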
NTMT1 inhibitor – Primary qHTS for Inhibitors of N-terminal methyltransferase 1 (NTMT1): MTaseGlo Assay | NTMT1 MTase-Glo SAH luminescence, purified enzyme | Potency, µM (highest dose often 114 µM), for the others: at the highest dose activity change, negative = inhibition, usual class: inhibitors | 59,000 compounds, 2.5% hits | AID 1645870, 2021;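 further: plate controls were DMSO vehicle for no effect and no enzyme for full effect; nearly all actives have a fitted effect of over 65% in size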
p53null 32C tox – qHTS Screen for Compounds that Selectively Target Cancer Cells with p53 Mutations: Cytotoxicity of p53 Null Cells at the Permissive Temperature; AID 903, 2007; Potency, µM (highest dose often 46.1 µM), for inactives: at the highest dose activity change, negative = cytotoxicity, most hits filed as cytotoxic; 55,000 compounds, 0.62% hits; H1299-neo p53 null cells, ATP luminescence, 24 h, 32C;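 further: 0% = DMSO only and -100% = full killing by 100 µM tamoxifen; nearly all actives have a fitted effect of over 55% in size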
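H1299-neo, 600 cells/well; overnight 37C; cpd up to 46 uM, 24 h at 32C; ATPlite luminescence after 20 min RT; normalized to DMSO (0%) and tamoxifen 100 uM (100% kill); Hill-fit AC50.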
FH mod – Identification of activators of human fumarate hydratase by quantitative high-throughput screening; Fumarate hydratase, mitochondrial (Homo sapiens), P07954; FH coupled MDH/diaphorase resazurin fluorescence, 15 min; Potency, µM (highest dose often 79.9 µM), inactives show at the highest dose activity change, negative = inhibition, hits mostly inhibitors; 54,000 compounds, 0.22% hits; AID 1347055, 2019; further: the screen sought activators but most active calls are inhibition curves; nearly all actives have a fitted effect of over 45% in size
Target sequence (P07954 whole entry, looked up): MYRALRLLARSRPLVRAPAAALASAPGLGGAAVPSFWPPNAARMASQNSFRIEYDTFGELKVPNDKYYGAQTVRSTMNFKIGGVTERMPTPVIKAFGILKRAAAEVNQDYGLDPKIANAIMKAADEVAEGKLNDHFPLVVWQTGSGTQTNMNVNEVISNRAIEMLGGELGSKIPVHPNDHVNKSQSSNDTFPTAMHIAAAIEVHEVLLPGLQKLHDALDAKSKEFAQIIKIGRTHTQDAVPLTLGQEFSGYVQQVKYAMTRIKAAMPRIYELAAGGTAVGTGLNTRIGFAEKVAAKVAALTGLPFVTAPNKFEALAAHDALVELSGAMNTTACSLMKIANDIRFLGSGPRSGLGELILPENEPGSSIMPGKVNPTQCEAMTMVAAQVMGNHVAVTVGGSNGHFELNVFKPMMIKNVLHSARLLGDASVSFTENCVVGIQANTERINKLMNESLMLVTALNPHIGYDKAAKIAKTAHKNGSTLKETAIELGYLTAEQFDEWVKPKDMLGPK
* marks the source's active call; other numbers are inactive results; i = inactive; u = inconclusive; x = no result shown; ! = a repeat was not active; [ ] = dose if it differs, or a comment. The call rests on the fitted dose curve; in most records, active means well fitted curve in the direction sought with a large enough effect; inconclusive means small, poorly fitted or top-dose-only effect, or another doubt; inactive means no such curve, though single readings can be large; an effect the other way counts as inactive or inconclusive. Unless noted, on the % scale 0 is the no-effect control and ±100 the full control effect; potency means the concentration at half of the fitted maximal effect.

SMILES	SKOV3 invasion	p53null 39C tox	NTMT1 inhibitor	p53null 32C tox	FH mod
C#Cc1cccc(Nc2ncnc3cc(OCCOC)c(OCCO)cc23)c1	4.5%	x	35.5µM*	x	3.3%[53.3 µM]
C/C(=C\C(=O)Nc1ccccc1C(=O)O)c1ccc2ccccc2c1	x	x	28.2µM*	x	-7.0%
COc1cc(O)c(C(CC(=O)N2CCCC(C(=O)c3ccccc3)C2)c2ccc3c(c2)OCO3)c(OC)c1 (centres undefined)	x	x	7.8%[228 µM]	x	x
COc1cc(OC)cc(-c2nc3ccccc3c(=O)o2)c1	x	14.2%	x	6.2%	x
CNC(=O)Cn1cc(-c2ccc3c(c2)C(F)CC32NC(=O)N(CC(=O)N(Cc3ccc(F)cc3)C(C)C(F)(F)F)C2=O)cn1 (centres undefined)	x	x	-2.6%	x	x
COc1ccc(-n2nc3c(N4CCCC(C(=O)NCc5ccc(C)cc5)C4)nnc(C)c3c2C)cc1 (centres undefined)	12.6µM*	14.6%	u	u	-25.0%
COc1cc2nccc(Oc3ccc(NC(=O)c4cn(C(C)C)c(=O)n(-c5ccc(F)cc5)c4=O)cc3F)c2cc1OC	x	x	22.3%	x	x
Cc1c(OCC(F)(F)F)ccnc1CS(=O)c1nc2ccccc2[nH]1 (centres undefined)	0.2%	x	44.7µM*!	x	-9.5%[53.3 µM]
CCn1cc2nc(SCc3cccc(C(F)(F)F)c3)n(Cc3ccc(Cl)cc3)c(=O)c2n1	-13.9%	30.7%	4.2%	5.1%	u
CN(CCCN1c2ccccc2CCc2ccccc21)CC(=O)c1ccc(Cl)cc1	x	x	31.6µM*	x	-11.1%[53.3 µM]
COC(=O)c1ccc(C2C=C(c3ccc(Cl)cc3)Nc3nc4ccccc4n32)cc1 (centres undefined)	-18.1%	10µM*	3.7%	10µM*	-25.2%
COC(=O)c1ccc2c(=O)n(CCCCCC(=O)N3CCN(c4cc(Cl)ccc4C)CC3)c(=O)[nH]c2c1	-24.3%	-5.7%	4.6%	20µM*	-20.4%
N#C/C(=C\c1ccc(O)c(O)c1)C(=O)NCCc1ccccc1	x	x	x	x	31.6µM*
Cc1noc(C)c1-c1ccc2ncnc(NCc3ccccc3C(F)(F)F)c2c1	x	x	8.2%	x	x
Cc1ccc2nc(-c3ccc(NC(=O)C(F)(F)F)cc3)sc2c1	8.0%	1.26µM*	4.5%	2µM*	3.4%
CCCCC(CC)CNC(=O)c1ccc(Cn2c(=O)[nH]c3cc(OC)c(OC)cc3c2=O)cc1 (centres undefined)	-0.6%	12.6µM*	1.5%	-11.0%	13.0%
CS(=O)(=O)Nc1cccc(-c2cc(F)c(S(=O)(=O)N3CCN(S(=O)(=O)c4ccc5c(c4)OCCO5)CC3)cc2F)c1	x	x	17.8µM*	x	x
Cc1ccccc1C(=O)N1CCc2cc(-c3nc(NC(=O)Cc4ccc5ccccc5c4)sc3C)ccc21	x	x	11.9%	x	x
O=S(=O)(Nc1cccc(F)c1)c1ccc2[nH]c3c(c2c1)CCCCC3	-16.3%	15.8µM*	-10.7%	37.3%	35.5µM*
NC(=O)c1c(OCc2c(F)cc(Br)cc2F)nsc1NC(=O)NCCCCN1CCCC1	5.2%	x	30.4µM*!	x	24.5%
NC(=O)c1cccc2[nH]c(-c3ccc(C4CCCN4)cc3F)nc12 (centres undefined)	x	x	-3.3%[57.5 µM]	x	1.4%
Cc1ccc(CS(=O)(=O)c2ncc(Cl)c(C(=O)Nc3nc4ccc(F)cc4s3)n2)cc1	-9.4%	u	-1.8%	-0.5%	-0.9%
CCCCN(C)C(=O)Cn1nc(-c2ccccc2C)ccc1=O	x	x	9.3%	x	x
Cc1cc(C)cc(NC(=O)CSc2oc(-c3ccco3)nc2S(=O)(=O)c2ccc(Cl)cc2)c1	-23.9%	u	-1.6%	u	10.4%
COc1ccc2nc(C)cc(Nc3ccc(Cl)c(Cl)c3)c2c1	u	12.6µM*	-23.0%	u	-3.5%
COc1ccc(C2=CC(c3cc(Br)ccc3F)n3c(nc4ccccc43)N2)cc1 (centres undefined)	i	11.2µM*	-7.4%	12.6µM*	-4.8%
